Bioassay records (PubChem BioAssay)
Shown is part of a subset that was picked to be rich in hits.
MARV entry inh = qHTS for inhibitors of binding or entry into cells for Marburg Virus | AID 540276, 2011 | Potency, µM (titrated, usually from 37.8 µM), inactives show top-dose activity change, negative = inhibition, hits mostly inhibitors | Marburg virus pseudotyped entry inhibition, cell reporter | 300,000 compounds, 1.8% hits; calls by dose curve; tested in HEK293 cells; note: potency is the fitted concentration of half-maximal effect; % is set by controls: 0 for no effect and ±100 for the full control effect
AMA1 RON2 block = qHTS for Inhibitors of AMA1-RON; Towards Development of Antimalarial Drug Lead: Primary Screen. Potency, µM (top dose mostly 58.2 µM), for inactives: top-dose activity change, negative = inhibition, actives largely listed as inhibitors. Plasmodium falciparum AMA1 (3D7) - RON2 peptide interaction. AlphaScreen AMA1-biotinylated RON2 peptide binding. 360,000 compounds, 0.2% hits. AID 720542, 2013; active = well fitted inhibition curve with a large enough effect; inconclusive = small, poorly fitted or top-dose-only effect; inactive = no such curve, though single readings can be large or run the other way;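 note: potency is the fitted concentration of half-maximal effect; 0% = vehicle wells and -100% = peptide control; nearly all actives have a fitted effect of over 45% in size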
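AMA1 (3D7) with his tag at 25 nM final met compounds first, then biotinylated RON2 peptide at 25 nM; detection used donor plus acceptor beads, 10 µg/mL apiece, read by AlphaScreen after 30 min at room temperature.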
LASV entry inh = qHTS for Inhibitors of binding or entry into cells for Lassa Virus | Lassa virus pseudotype entry inhibition, cell reporter | Potency, µM (top dose mostly 37.9 µM), for inactives: at the highest dose activity change, negative = inhibition, hits mostly inhibitors | AID 540256, 2011 | 300,000 compounds, 1.2% hits; calls by dose curve; tested in HEK293 cells; note: potency is the fitted concentration of half-maximal effect; % is set by controls: 0 for no effect and ±100 for the full control effect; nearly all actives have a fitted effect of over 50% in size
Shiga inhibitor = A qHTS for Small Molecule Inhibitors of Shiga Toxin; 290,000 compounds, 9.2% hits; inhibition, % at 38.7 µM; AID 2315, 2010; Vero cells, Shiga toxin protein synthesis inhibition reporter; in the data active = inhibition mostly above about 28%, no sharp cut-off; inactive = mostly below about 43%; note: 0% is about no effect
Cycloheximide cs = Cycloheximide Counterscreen for Small Molecule Inhibitors of Shiga Toxin | max response, % | 300,000 compounds, 12% hits | cell reporter, cycloheximide protein synthesis inhibition counterscreen; in the data active = max response mostly above about 13%, no sharp cut-off; inactive = mostly below about 14%; note: read at 38.3 µM for the half of the compounds with a filed dose; 0% is about no effect
* = called active by the depositor; [ ] = another dose, or the depositor's remark.

What do the screens show for `N#Cc1ccsc1NC(=O)c1cccc(-n2cnnn2)c1`?
MARV entry inh: 2%[46.1 µM]; AMA1 RON2 block: 10%; Shiga inhibitor: 26; Cycloheximide cs: 10*

What do the screens show for `CC(C)(C)Nc1nc(Cl)nc(NC2CCCCC2)n1`?
MARV entry inh: -27%; AMA1 RON2 block: 1%; LASV entry inh: -3%; Shiga inhibitor: 2; Cycloheximide cs: 6

Results for O=C(Nc1ccc(Cl)cc1)OCCN1CCN(Cc2ccccc2)CCC1=O ?
Shiga inhibitor: active; Cycloheximide cs: 34*

What do the screens show for `CCOc1ccccc1CNC(=O)CCc1c(C)nn(-c2ccc(N3CCCC3)nn2)c1C`?
LASV entry inh: -15%[46.1 µM]

What do the screens show for `O=c1c2oc3ccccc3c2n(Cc2ccccc2Cl)c(=O)n1Cc1ccco1`?
LASV entry inh: 17%[46.1 µM]

How did Cn1cc(C(=O)Nc2cccc(F)c2)cn1 do in these assays?
MARV entry inh: -1%; AMA1 RON2 block: 7%; LASV entry inh: 19%; Shiga inhibitor: -11; Cycloheximide cs: 3

What do the screens show for `CCC(=O)c1ccc(OCC(=O)N2CCN(c3ccccn3)CC2)cc1`?
MARV entry inh: -12%; AMA1 RON2 block: -14%; LASV entry inh: 2%; Shiga inhibitor: -2; Cycloheximide cs: -1

Results for O=C(CSc1nnnn1-c1ccc2c(c1)OCCO2)c1cccc2c1OCCO2 ?
MARV entry inh: 8%; AMA1 RON2 block: 5%; LASV entry inh: 15%; Shiga inhibitor: 65; Cycloheximide cs: 33*

How did Cc1csc(SCC(=O)Nc2sccc2C(N)=O)n1 do in these assays?
MARV entry inh: inconclusive; AMA1 RON2 block: 0%; LASV entry inh: 0%; Shiga inhibitor: 68*; Cycloheximide cs: 36*

How did O=C(NCCCN1CCCC1=O)Nc1ccc(F)c(Cl)c1 do in these assays?
MARV entry inh: 3%; AMA1 RON2 block: 0%; LASV entry inh: 22%; Shiga inhibitor: 47; Cycloheximide cs: 47*

How did O=C(CCCc1c[nH]c2ccccc12)NCc1ccccc1F do in these assays?
MARV entry inh: -19%[46.1 µM]; AMA1 RON2 block: 0%; LASV entry inh: 7.9µM*; Shiga inhibitor: 24; Cycloheximide cs: -6

How did OCc1ccccc1OCCOc1ccc(Cl)c2cccnc12 do in these assays?
MARV entry inh: 13%; AMA1 RON2 block: -6%; LASV entry inh: 1%; Shiga inhibitor: 58; Cycloheximide cs: 27*

Results for CCCOc1ccc(/C(O)=C2/C(=O)C(=O)N(CCN(C)C)C2c2ccco2)cc1 (stereo not given) ?
MARV entry inh: 6%; AMA1 RON2 block: 10%; LASV entry inh: -8%; Shiga inhibitor: 74*; Cycloheximide cs: 37*

How did CCC(=O)NNc1ncnc2c1cnn2-c1ccccc1 do in these assays?
MARV entry inh: 5%[46.1 µM]; AMA1 RON2 block: 22%; LASV entry inh: 18%; Shiga inhibitor: 21; Cycloheximide cs: 12

How did Cc1ccc(NC(=O)Cc2c(O)c3ccccc3[nH]c2=O)c(C)c1 do in these assays?
MARV entry inh: -1%; AMA1 RON2 block: 0%; LASV entry inh: 21%; Shiga inhibitor: 22; Cycloheximide cs: 18*

Results for Cn1c(=O)c2c(nc(CN3CCN(c4ccccc4F)CC3)n2Cc2ccccc2F)n(C)c1=O ?
MARV entry inh: -1%[46.1 µM]; LASV entry inh: -24%[46.1 µM]

Results for Cc1nc(N2CCN(c3ccccn3)CC2)c2c(C)c(C(=O)N3CCN(c4ccccc4F)CC3)sc2n1 ?
MARV entry inh: 7.9µM*; AMA1 RON2 block: -14%; LASV entry inh: inconclusive; Shiga inhibitor: -3; Cycloheximide cs: -4

Results for Cc1ccccc1NC(=S)NNC(=O)c1ccco1 ?
MARV entry inh: 16%[46.1 µM]; AMA1 RON2 block: 88%; LASV entry inh: 26%[46.1 µM]; Shiga inhibitor: 52*; Cycloheximide cs: 32*

Results for CCN1C(=O)[C@H]2[C@H]3CN=C(SCC(=O)c4ccccc4)N3[C@@](CC)(C(=O)OC)[C@H]2C1=O ?
AMA1 RON2 block: 77%

Results for Cc1ccc2cc(/C=N/Nc3nc4ccccc4[nH]3)c(Cl)nc2c1 ?
AMA1 RON2 block: 76%; Shiga inhibitor: 93*; Cycloheximide cs: 55*

What do the screens show for `COc1cccc(OCc2cc(C(=O)N(C)Cc3nccn3C)no2)c1`?
AMA1 RON2 block: 3%; Shiga inhibitor: 136*; Cycloheximide cs: 53*

Results for Cc1cc(C)c(C(=O)Cn2nc(C)c([N+](=O)[O-])c2C)cc1C ?
MARV entry inh: inconclusive; AMA1 RON2 block: -8%; LASV entry inh: -27%; Shiga inhibitor: -7; Cycloheximide cs: -2

How did O=C(c1ccc2ccccc2c1)N1CCN(Cc2ccccc2)CC1 do in these assays?
AMA1 RON2 block: -3%; Shiga inhibitor: 82*; Cycloheximide cs: 28*

How did C=CCN1C(=O)C(CC(=O)O)SC1=Nc1ccc(C(=O)O)cc1 (stereo not given) do in these assays?
MARV entry inh: -10%[46.1 µM]; AMA1 RON2 block: 11%; LASV entry inh: 13%; Shiga inhibitor: -5; Cycloheximide cs: 10

How did Cc1ccc(NC(=O)Cn2nnc(-c3ccccc3)n2)c(C)c1 do in these assays?
LASV entry inh: 16%[46.1 µM]

Results for O=C(Nc1cccc([N+](=O)[O-])c1)Nc1ccc2c(c1)OCCO2 ?
MARV entry inh: -29%[46.1 µM]; AMA1 RON2 block: -3%; LASV entry inh: -3%; Shiga inhibitor: 53; Cycloheximide cs: 33*

What do the screens show for `O=C(CN1CCN(Cc2ccccc2Cl)C1=O)NCc1ccco1`?
MARV entry inh: inconclusive; AMA1 RON2 block: 5%; LASV entry inh: 5%; Shiga inhibitor: -16; Cycloheximide cs: -2

How did Cc1ccc(-n2ncc3c(NCc4cccnc4)ncnc32)c(C)c1 do in these assays?
MARV entry inh: inconclusive; AMA1 RON2 block: 17%; LASV entry inh: inconclusive; Shiga inhibitor: 8; Cycloheximide cs: 0

What do the screens show for `O=C(Cn1c(=O)n(Cc2ccc3c(c2)OCO3)c(=O)c2ccc(C(=O)NC3CCCCC3)cc21)Nc1ccccc1F`?
MARV entry inh: 9%[46.1 µM]; LASV entry inh: -5%[46.1 µM]

What do the screens show for `CCc1ccc(C2N3CC4(C)CN2CC(c2ccccc2)(C3)C4=O)cc1` (stereo not given)?
MARV entry inh: 7%[46.1 µM]; LASV entry inh: -10%[46.1 µM]

How did Nc1[nH]c(C(=O)c2ccccc2)c(-c2ccc(Cl)c(F)c2)c1C(=O)NCCc1c[nH]c2ccccc12 do in these assays?
AMA1 RON2 block: 38%

What do the screens show for `CCN(CC)c1ccc(NC(=O)CSc2nc(C3CC3)nc3ccccc23)cc1C`?
MARV entry inh: 4.5µM*; AMA1 RON2 block: inconclusive; LASV entry inh: inconclusive; Shiga inhibitor: 8; Cycloheximide cs: -5

Results for Cc1cc(C)c2nc(N3CCC(C(=O)NCc4cccnc4)CC3)sc2c1 ?
AMA1 RON2 block: -1%; Shiga inhibitor: 86*; Cycloheximide cs: 21*
